In PubChem BioAssay AID1645855 (Buhrlage Lab, Dana-Farber Cancer Institute and Novartis …, 2021):
In all, about 47,000 compounds went through this assay and about 3,100 (6.6%) were called active. This excerpt belongs to a sample that is enriched for actives. Values without a mark were called inactive. Rule as the data show it: active = inhibition above about 30%; inactive = the rest.

What follows are compounds tested against Ubiquitin carboxyl-terminal hydrolase 17-like protein 5 (Homo sapiens) (UniProt A8MUK1) (assay: inhibitors of human USP17 deubiquitinase (AID 1645855)). Details: purified USP17, Ub-rhodamine cleavage fluorescence, 3 h; at 50 µM; stronger effect = higher value.
Chain of Ubiquitin carboxyl-terminal hydrolase 17-like protein 5 (Homo sapiens) (A8MUK1 whole entry, looked up): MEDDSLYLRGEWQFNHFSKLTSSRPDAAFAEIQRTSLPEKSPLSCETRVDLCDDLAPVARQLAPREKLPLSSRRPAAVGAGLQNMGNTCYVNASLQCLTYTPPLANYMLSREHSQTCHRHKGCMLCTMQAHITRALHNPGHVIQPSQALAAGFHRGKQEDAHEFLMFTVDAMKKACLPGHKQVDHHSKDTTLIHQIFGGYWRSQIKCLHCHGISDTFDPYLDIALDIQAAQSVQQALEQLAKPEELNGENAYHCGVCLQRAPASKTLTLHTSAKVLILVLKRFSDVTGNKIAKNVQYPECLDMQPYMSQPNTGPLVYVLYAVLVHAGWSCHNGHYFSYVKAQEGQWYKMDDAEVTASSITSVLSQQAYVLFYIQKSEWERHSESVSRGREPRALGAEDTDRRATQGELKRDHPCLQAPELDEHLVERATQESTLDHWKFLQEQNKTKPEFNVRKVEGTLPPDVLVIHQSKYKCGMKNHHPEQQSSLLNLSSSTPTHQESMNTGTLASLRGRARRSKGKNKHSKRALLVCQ
With `Cn1cc(CCNC(=O)c2cc3ccccc3[nH]2)c2cccnc21` the inhibition was -17.1%. Work on `CCc1nc2ccc(C(=O)Nc3nc(-c4ccc5c(c4)CCN5C(=O)c4ccc(C)cc4)c(C)s3)cc2nc1CC` yielded an inhibition of -24.7%. Work on `COc1cc2c(cc1OC)CN(C(=O)c1cc(=O)c3ccccc3o1)CC2` yielded an inhibition of 8.62%. Compound `COc1ccccc1CC(=O)Nc1cc(S(=O)(=O)N2CCOCC2)ccc1N1CCN(C)CC1` has an inhibition of -26.7%. `O=C(Nc1nc2ccc(S(=O)(=O)N3CCOCC3)cc2s1)c1cc2ccccc2oc1=O` was tested, and the inhibition was 34.2% (active). `Cc1ccc(CN2C(=O)CS(=O)(=O)C(C)C2=O)cc1` (stereo unspecified) was tested, and the inhibition was 0.155%. `Cc1cc(C)n2nc(CN(Cc3ccccc3)C(=O)c3ccccc3)nc2n1` showed an inhibition of -5.53%. With `Cc1nn(-c2ccccc2)c2c1c(C)c(CCC(=O)N1CCN(c3ccc(F)cc3)CC1)c(=O)n2C` the inhibition was 5.08%. Work on `CC(CCc1ccccc1)NC(=O)COC(=O)c1ccc2[nH]c3c(c2c1)CCCC3` (stereo unspecified) yielded an inhibition of 15.2%. Compound `CN1CCn2c(-c3cccnc3)cnc2C12CCN(Cc1cccnc1)CC2` has an inhibition of -23.9%. With `COc1cccc(Cc2cncc(C(=O)N3CCNC(=O)C3)c2)c1` the inhibition was 6.62%. In the case of `CC(C)C(=O)Nc1nc2ccc(CCC(=O)Nc3ccc(F)cc3)cc2s1`, the inhibition is reported as 43.6% (active). In the case of `COc1ccc2ncc(S(=O)(=O)c3ccccc3)c(N3CCOCC3)c2c1`, the inhibition is reported as -6.05%. For `Cc1nnc2n1CC(c1cccc(NC(=O)Cn3ccnc3C(C)C)c1)CC2` (stereo unspecified), the inhibition was 3.88%. `CCOc1ccc(Nc2nc(O)c(CC(=O)Nc3cccc(C)c3)s2)cc1` was tested, and the inhibition was 7.74%. With `COc1c(O)c2c3c(c1O)C(=O)[C@@]1(O)C(=C3C(C)=CC2=O)O[C@@H](C)C1(C)C` the inhibition was 37.6% (active). `CC1=C2C[C@@H]3C(CN4CCN(c5ccccn5)CC4)C(=O)O[C@@H]3C[C@@]2(C)CCC1` (stereo partly specified) showed an inhibition of -3.81%. With `O=S(=O)(Nc1cccc(O)c1)c1ccc2oc3ccc(S(=O)(=O)Nc4cccc(O)c4)cc3c2c1` the inhibition was 39.1% (active). Compound `Cc1nc(CCN2CCN(Cc3ccccc3)CCC2=O)no1` has an inhibition of 9.08%. Compound `CC(C)NC(=O)[C@H](C)NC(=O)N1CCn2c1nc1ccccc12` has an inhibition of -12.1%. In the case of `CC(=O)N1c2ccc(S(=O)(=O)NCC3CCC(C(=O)Nc4cccnc4)CC3)cc2CC1C` (stereo unspecified), the inhibition is reported as 0.344%. For `Cc1nn(-c2cccc(F)c2)c2c1c(C)c(CCC(=O)NCc1ccccn1)c(=O)n2C`, the inhibition was 32.6% (active). `COc1ccccc1CC(=O)N1C[C@@H]2C[C@H]1C[C@@H]2NC(=O)c1ccccc1` showed an inhibition of 15.2%. `Cc1ccc(C)c(N2CCN(C(=O)CCC(=O)Nc3ccc4nc(N5CCN(C)CC5)cc(C)c4c3)CC2)c1` was tested, and the inhibition was -11.5%. With `Cc1nc(-c2cccc(S(=O)(=O)Nc3ccccc3C)c2)no1` the inhibition was -1.13%. With `O=C(c1ccco1)[C@@H]1[C@@H]2C(=O)N(c3cccc([N+](=O)[O-])c3)C(=O)[C@@H]2C2c3ccccc3C=CN21` (stereo partly specified) the inhibition was -7.36%. `COCCn1c(=O)[nH]c2cc(C(=O)N3CCC(Cc4ccccc4)CC3)ccc2c1=O` showed an inhibition of 2.53%. `Cc1ccc(-n2c3c(c(=O)[nH]c2=O)CN(Cc2ccco2)CN3)cc1` gave an inhibition of -9.75%. Work on `CCN(CC)S(=O)(=O)c1cc(C(=O)Nc2ccc(-c3cn4ccsc4n3)cc2)ccc1Cl` yielded an inhibition of 16.3%. `CC1CCN(S(=O)(=O)N2CCCC(C(=O)Nc3ccccc3Cl)C2)CC1` (stereo unspecified) showed an inhibition of 1.17%. Compound `CCOc1ccc2nc(NC(=O)CN3CCC(C(N)=O)CC3)sc2c1` has an inhibition of -0.089%. With `CC(O)CNc1ncnc2c1oc1nc(C(C)C)c3c(c12)CCC3` (stereo unspecified) the inhibition was 3.5%. In the case of `CC1(C)Cc2c(c(-c3ccco3)nc3sc4c(SCCCc5ccccc5)ncnc4c23)CO1`, the inhibition is reported as 69.7% (active). `CSc1nccc(-c2ccc(F)cc2)c1C#N` was tested, and the inhibition was 82.5% (active). For `COc1cnc(CSc2nccc(C)n2)cc1OCC(=O)Nc1ccc(C)cc1C`, the inhibition was 2.43%. Compound `CCOc1ccccc1NC(=O)Cn1c(=O)n(-c2ncccc2C(=O)OC)c(=O)c2cccnc21` has an inhibition of -0.0478%. With `CC(Oc1ccccc1)C(=O)Nc1ccc(-c2cn3cccnc3n2)cc1` (stereo unspecified) the inhibition was 41.4% (active). Compound `Cc1ccc(-c2nc(-c3cccc(-c4ccnn4C)c3)no2)cc1` has an inhibition of 5.04%. With `COc1ccc(Cn2cc(-c3nc(C4CC4)no3)ccc2=O)cc1F` the inhibition was -5.47%. With `Cc1cccc(-c2nc(Nc3ccc(O)cc3)c3ccccc3n2)c1` the inhibition was 69.2% (active). For `N#Cc1cccc(NC(=O)C2Cc3ccccc3CN2C(=O)c2ccccc2)c1` (stereo unspecified), the inhibition was -4.46%. `CCOC(=O)c1c(S(=O)(=O)NCC(=O)Nc2ccc(C)cc2)c(C)n(C)c1C` showed an inhibition of -20.2%. For `CCOc1ccc(NC(=S)Nc2ccc(Cc3ccncc3)cc2)cc1`, the inhibition was 7.13%. `CCCC(=O)Nc1nc2ccc(CCC(=O)NCc3ccc(F)cc3)cc2s1` was tested, and the inhibition was 65.3% (active). Work on `CCCSc1nc(NCC2CCCO2)c2c3c(sc2n1)COC(C)(C)C3` (stereo unspecified) yielded an inhibition of -37.2%. `COc1cccc(CNS(=O)(=O)c2cc3[nH]c4c(c3cc2C)C(=O)CCC4)c1` gave an inhibition of -25.1%. For `Cc1nc(SCc2ccc([N+](=O)[O-])cc2)c2oc3ccccc3c2n1`, the inhibition was 12.4%. `CC(NC(=O)CN1C(=O)C2CCCN2C(=O)c2ccc(F)cc21)c1ccccc1` (stereo unspecified) gave an inhibition of -12.4%. `COc1ccc(C(=O)O)cc1S(=O)(=O)Nc1ccc(-c2ccccc2)cc1` showed an inhibition of -9.74%. Compound `O=C(COc1ccccc1)NCCc1nc2ccccc2[nH]1` has an inhibition of 18.3%. With `Cc1noc(-c2cccn(Cc3cc(F)ccc3F)c2=O)n1` the inhibition was 5.57%. For `COc1ccc(-c2noc(C3(c4ccccc4)CCOCC3)n2)cc1`, the inhibition was 19.3%. With `COc1cccc(C(=O)NCc2ccc(-c3nc4cnccc4o3)cc2)c1` the inhibition was 25.2%. `O=C(c1ccc(F)cc1)N1CCCC(c2nc(-c3ccccc3)no2)C1` (stereo unspecified) showed an inhibition of 11.7%. Compound `COc1cc(Cl)ccc1-c1nc(-c2cccc(C(=O)N3CCCC3)c2)no1` has an inhibition of 8.98%. In the case of `COc1ccc(S(=O)(=O)N(C(=O)c2ccccc2)c2ccc3oc4c(c3c2)CCCC4)cc1`, the inhibition is reported as -2.79%. `O=C(NCC1CC1)[C@H]1C[C@@H]2CN(S(=O)(=O)c3ccccc3)C[C@H]1O2` showed an inhibition of -13.7%. Compound `CC1=C(C(=O)Nc2ccccc2)C(c2cccnc2)n2nc(CCCO)nc2N1` (stereo unspecified) has an inhibition of -9.97%. `Cn1nc(C(=O)Nc2ccc(F)cc2)c(=O)c2ccccc21` was tested, and the inhibition was 32.8% (active). `O=C(Cn1cnc2ccccc21)N1CCCc2ccccc21` was tested, and the inhibition was -1.89%. `COc1ccc(CNC(=O)c2cccc3cccnc23)cc1` was tested, and the inhibition was 40.3% (active). `O=C(Nc1ccc(Cl)cc1F)c1cc(-c2ccccn2)n[nH]1` was tested, and the inhibition was 83.2% (active). `O=C(NCc1cccnc1)[C@@H]1CC[C@@H]2[C@@H](CCN2c2ncc(F)cn2)O1` was tested, and the inhibition was -63.6%. With `Cc1nc(C2CCN(S(C)(=O)=O)CC2)nc2c1CCC(=O)N2CC(C)C` the inhibition was -7.01%. Compound `CC(=O)c1ccc(N2CCN(C(=O)c3ccc4noc(-c5ccccc5)c4c3)CC2)cc1` has an inhibition of -0.00315%. In the case of `O=C(Cc1ccc(Cl)cc1)N1CCC2(CN(Cc3ccc(O)cc3)C2)C1`, the inhibition is reported as -0.288%. `CC1COc2ccccc2N1C(=O)c1ccc(F)cc1` (stereo unspecified) gave an inhibition of 0.747%. For `O=C(Cn1c(-c2nc(-c3ccc(F)cc3)no2)cccc1=O)N1CCCC1`, the inhibition was 33% (active). `CC1CCN(c2ncc3c(n2)CCC(C(=O)NC(C)c2cccnc2)C3)CC1` (stereo unspecified) was tested, and the inhibition was -33.2%. Compound `COc1ccc(S(=O)(=O)Nc2ccc(-c3ccc(OC)nn3)cc2)cc1` has an inhibition of 14.6%. With `CC(=O)CSc1nnc(-c2ccccc2Br)o1` the inhibition was 2.6%. `O=c1oc2cccnc2n1Cc1ccccc1F` gave an inhibition of 13%. For `Cc1ccc(CNC(=O)CCNc2cc(C)nc3nc(-c4cccnc4)nn23)cc1`, the inhibition was 6.35%. In the case of `COc1ccc(CCNC(=O)c2ccccc2OCc2ccc(F)cc2)cc1`, the inhibition is reported as 16.7%. In the case of `Cc1cc(N)nc2c1c(C)nn2-c1ncc(C(F)(F)F)cc1Cl`, the inhibition is reported as -15.8%. With `N#Cc1ccc(-c2csc(COc3ccccc3Cl)n2)cc1` the inhibition was 35% (active). For `O=S(=O)(c1ccccc1F)N1CCCn2nnc(COCC3CC3)c2C1`, the inhibition was 0.743%. Compound `Cn1c(CCN2CCCC2)nc2cc(NC(=O)c3cccc([N+](=O)[O-])c3)ccc21` has an inhibition of 16.8%. Work on `Cc1cccc(N2CCN(C(=O)C3CCCN(S(=O)(=O)N4CCC5(CC4)OCCO5)C3)CC2)c1C` (stereo unspecified) yielded an inhibition of 9.89%. `Cc1noc(-c2ccc3nnc(CC(=O)Nc4ccc(C)c(F)c4)n3c2)n1` gave an inhibition of -2.57%. In the case of `O=C(Cn1cccc(S(=O)(=O)N2CCCC2)c1=O)Nc1ccccc1`, the inhibition is reported as -38%. `Cc1ccc(NC(=O)c2ccc3c(c2)N(S(C)(=O)=O)CC3)cc1C` gave an inhibition of -24.5%. `Cc1ccc(NC(=O)NCc2nnnn2-c2ccccc2)cc1C` was tested, and the inhibition was -3.49%. `CCN1CCN(c2nc(F)c3c(c2F)S(=O)(=O)CCN3CC2CCCO2)CC1` (stereo unspecified) showed an inhibition of 16.6%. Compound `CN1CC(c2ncn[nH]2)c2cc(C(=O)NCc3cccc(F)c3)ccc21` (stereo unspecified) has an inhibition of 8.47%. Work on `C=CCn1c(N2CCC(C(=O)NCC(C)O)CC2)nc2ccccc21` (stereo unspecified) yielded an inhibition of 9.39%.
